# In PubChem BioAssay (EPA / NIEHS):
# Several values for one entry are separate records, joined by “and”; a condition that tells them apart may be missing. Equal values may be shown once. Where a structure was tested more than once in an assay, its records may differ in their call. Activity calls are given as the source filed them. How the source made its calls: active means hit-call score of the fitted dose curve at least 0.9, where 1 is the maximum; inactive means score below 0.9.
# How the values were obtained:
# [1] = ATG_GLI_CIS: Attagene CIS-FACTORIAL HepG2 Assay for human Zinc Finger Protein GLI1 (AID 2282945); settings: HepG2, Attagene cis-factorial reporter mRNA, GLI element; actives raise or lower the signal
# Outline: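 Transiently transfected HepG2 cells report endogenous transcription factor activity via cis-element-driven reporter units. After 24 h compound exposure, reporter mRNA was measured by RT-PCR with capillary electrophoresis; bidirectional fitting against DMSO baseline.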
# [2] = target: Bile acid receptor (Homo sapiens) (UniProt Q96RI1); experiment: ATG_IR1_CIS: Attagene CIS-FACTORIAL HepG2 Assay for human Nuclear Receptor Subfamily 1 Group H Member 4 (NR1H4), IR1 submotif (AID 2282946); settings: IR1 reporter transcription, actives raise or lower the signal
# Outline: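 Fluorescence of capillary-separated, HpaI-digested RT-PCR reporter products gave IR1-element mRNA induction in HepG2 cells 24 h after dosing. Endogenous transcription factors drove the cis-regulated reporters; activity was fitted bidirectionally against DMSO.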
# [3] = ATG_GRE_CIS: Attagene CIS-FACTORIAL HepG2 Assay for human Glucocorticoid Response Elements (GRE) (AID 2282947); settings: HepG2 GRE cis-reporter, Attagene multiplex mRNA; actives raise or lower the signal
# Outline: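 Read-out: fluorescent reporter-transcript fragments separated by capillary electrophoresis after RT-PCR. Transiently transfected HepG2 cells carrying cis-element-driven reporter units were dosed for 24 h; gain or loss of signal fitted against DMSO control.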
# [4] = ATG_ISRE_CIS: Attagene CIS-FACTORIAL HepG2 Assay for human Interferon Regulatory Factor 1 (IRF1) binding to an Interferon-Stimulated Response Element (ISRE) (AID 2282948); settings: HepG2 ISRE cis-reporter (Attagene), mRNA transcription readout; actives raise or lower the signal
# Outline: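 Read-out: fluorescent RT-PCR products resolved by capillary electrophoresis, reporting endogenous transcription factor activity via ISRE-driven reporter mRNA in transfected HepG2 cells dosed for 24 h; gain or loss fitted relative to DMSO.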
# [5] = ATG_M_32_CIS: Attagene CIS-FACTORIAL HepG2 Assay for M32 Transcription Factor (Internal Marker) (AID 2282949); settings: HepG2 Attagene cis-factorial M32 reporter, mRNA; actives raise or lower the signal;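 further: background control marker of the multiplexed CIS panel rather than a real target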
# Outline: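 Transient MRTU transfection of HepG2; 24 h compound treatment; TriZol RNA, oligo(dT) RT, reporter PCR, 6-FAM primer extension, HpaI cut, CE. Gain/loss of signal vs DMSO.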
# [6] = ATG_M_06_CIS: Attagene CIS-FACTORIAL HepG2 Assay for M06 Transcription Factor (Internal Marker) (AID 2282950); settings: HepG2 Attagene CIS-FACTORIAL M06 internal marker reporter; actives raise or lower the signal
# Outline: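 Measured 24 h post-dosing in transiently transfected HepG2 cells, this internal-marker endpoint reports reporter mRNA via RT-PCR with fluorescent primer extension and capillary electrophoresis. DMSO served as negative control and baseline for bidirectional fitting.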
# [7] = target: Hypoxia-inducible factor 1-alpha (Homo sapiens) (UniProt Q16665); experiment: ATG_HIF1a_CIS: Attagene CIS-FACTORIAL HepG2 Assay for human Hypoxia Inducible Factor 1 (HIF1A) (AID 2282951); settings: HepG2 Attagene cis-factorial HIF1a reporter transcription; actives raise or lower the signal
# Outline: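 RT-PCR/capillary electrophoresis fluorescence readout of reporter transcripts from endogenous-TF-driven cis elements in transfected HepG2 cells, 24 h exposure; activity fitted in both directions against DMSO controls.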
# [8] = target: Hepatocyte nuclear factor 6 (Homo sapiens) (UniProt Q9UBC0); experiment: ATG_HNF6_CIS: Attagene CIS-FACTORIAL HepG2 Assay for human Hepatocyte Nuclear Factor 6 (HNF6) (AID 2282952); settings: HepG2 Attagene cis-factorial HNF6 reporter transcription; actives raise or lower the signal
# Outline: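 Using cis-element reporters in HepG2 liver cells, the assay tracks endogenous factor-driven transcription 24 h post-dosing. Signal comes from 6-FAM-labelled, HpaI-digested RT-PCR fragments, with gain or loss scored against DMSO.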
# [9] = target: Heat shock factor protein 1 (Homo sapiens) (UniProt Q00613); experiment: ATG_HSE_CIS: Attagene CIS-FACTORIAL HepG2 Assay for human Heat Shock Transcription Factor 1 (HSE) (AID 2282953); settings: HepG2 HSE cis-reporter, Attagene RNA transcription; actives raise or lower the signal
# Outline: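 Reporter mRNA induction in HepG2 is measured 24 h after dosing, using transiently transfected multiplexed cis-regulated reporter units. Signal comes from capillary electrophoresis of labelled RT-PCR products, with DMSO as negative control.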
# [10] = ATG_MRE_CIS: Attagene CIS-FACTORIAL HepG2 Assay for human Metal Responsive Element (MRE) (AID 2282954); settings: HepG2 MRE cis-reporter transcription, Attagene multiplex; actives raise or lower the signal
# Outline: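 RT-PCR/capillary electrophoresis readout of reporter mRNA, 24 h post-dosing, in HepG2 cells transfected with multiplexed cis-regulated reporter constructs. Gain or loss of signal fitted bidirectionally against DMSO baseline.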
# Chain of Hypoxia-inducible factor 1-alpha (Homo sapiens) (Q16665 whole entry, looked up): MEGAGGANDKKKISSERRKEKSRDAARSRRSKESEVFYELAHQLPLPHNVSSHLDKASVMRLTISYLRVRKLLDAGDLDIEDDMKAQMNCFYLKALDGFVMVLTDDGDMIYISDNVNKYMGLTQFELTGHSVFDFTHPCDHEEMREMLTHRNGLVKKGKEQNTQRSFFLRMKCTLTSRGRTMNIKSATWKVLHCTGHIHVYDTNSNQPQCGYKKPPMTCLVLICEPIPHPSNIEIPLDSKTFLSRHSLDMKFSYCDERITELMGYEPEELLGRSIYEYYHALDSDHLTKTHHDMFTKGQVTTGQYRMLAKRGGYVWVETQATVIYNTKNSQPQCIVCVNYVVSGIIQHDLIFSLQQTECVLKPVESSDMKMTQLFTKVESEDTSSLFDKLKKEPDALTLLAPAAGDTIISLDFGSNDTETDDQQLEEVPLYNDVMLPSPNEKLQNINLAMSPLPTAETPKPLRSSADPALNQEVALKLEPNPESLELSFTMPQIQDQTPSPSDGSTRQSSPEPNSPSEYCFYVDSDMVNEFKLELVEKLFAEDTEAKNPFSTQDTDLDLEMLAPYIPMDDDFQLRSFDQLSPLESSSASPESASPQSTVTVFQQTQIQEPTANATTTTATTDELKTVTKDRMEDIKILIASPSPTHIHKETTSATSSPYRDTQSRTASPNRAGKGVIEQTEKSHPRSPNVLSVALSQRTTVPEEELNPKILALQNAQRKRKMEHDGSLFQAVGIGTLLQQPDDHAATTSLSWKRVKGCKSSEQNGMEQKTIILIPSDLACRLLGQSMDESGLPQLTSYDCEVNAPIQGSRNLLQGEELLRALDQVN
# Chain of Hepatocyte nuclear factor 6 (Homo sapiens) (Q9UBC0 whole entry, looked up, the tested form may be a part): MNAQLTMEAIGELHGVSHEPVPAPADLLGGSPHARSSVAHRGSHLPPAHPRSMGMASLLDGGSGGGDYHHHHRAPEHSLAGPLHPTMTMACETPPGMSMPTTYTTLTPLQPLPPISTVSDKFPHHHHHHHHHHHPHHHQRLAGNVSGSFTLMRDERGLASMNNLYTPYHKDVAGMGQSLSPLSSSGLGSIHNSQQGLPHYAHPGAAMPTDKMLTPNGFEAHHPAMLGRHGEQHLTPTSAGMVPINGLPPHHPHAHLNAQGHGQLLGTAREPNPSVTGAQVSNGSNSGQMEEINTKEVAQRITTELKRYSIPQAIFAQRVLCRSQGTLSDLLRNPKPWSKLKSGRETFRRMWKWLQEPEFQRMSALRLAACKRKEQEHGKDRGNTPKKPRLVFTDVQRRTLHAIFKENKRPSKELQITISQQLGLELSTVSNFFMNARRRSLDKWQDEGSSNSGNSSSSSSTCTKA
# Chain of Heat shock factor protein 1 (Homo sapiens) (Q00613 whole entry, looked up): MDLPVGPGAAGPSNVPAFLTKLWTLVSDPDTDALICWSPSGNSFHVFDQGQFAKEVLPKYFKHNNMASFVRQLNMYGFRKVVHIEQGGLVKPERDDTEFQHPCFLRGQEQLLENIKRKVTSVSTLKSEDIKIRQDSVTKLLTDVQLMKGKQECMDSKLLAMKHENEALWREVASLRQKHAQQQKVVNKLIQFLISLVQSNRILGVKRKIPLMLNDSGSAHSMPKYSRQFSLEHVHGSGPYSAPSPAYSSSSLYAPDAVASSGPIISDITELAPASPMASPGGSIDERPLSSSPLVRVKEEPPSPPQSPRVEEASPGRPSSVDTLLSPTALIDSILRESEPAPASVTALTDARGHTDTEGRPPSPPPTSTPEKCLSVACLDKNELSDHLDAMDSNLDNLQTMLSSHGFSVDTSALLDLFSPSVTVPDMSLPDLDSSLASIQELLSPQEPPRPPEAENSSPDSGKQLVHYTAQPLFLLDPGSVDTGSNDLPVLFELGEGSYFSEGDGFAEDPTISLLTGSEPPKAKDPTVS
# Chain of Bile acid receptor (Homo sapiens) (Q96RI1 whole entry, looked up): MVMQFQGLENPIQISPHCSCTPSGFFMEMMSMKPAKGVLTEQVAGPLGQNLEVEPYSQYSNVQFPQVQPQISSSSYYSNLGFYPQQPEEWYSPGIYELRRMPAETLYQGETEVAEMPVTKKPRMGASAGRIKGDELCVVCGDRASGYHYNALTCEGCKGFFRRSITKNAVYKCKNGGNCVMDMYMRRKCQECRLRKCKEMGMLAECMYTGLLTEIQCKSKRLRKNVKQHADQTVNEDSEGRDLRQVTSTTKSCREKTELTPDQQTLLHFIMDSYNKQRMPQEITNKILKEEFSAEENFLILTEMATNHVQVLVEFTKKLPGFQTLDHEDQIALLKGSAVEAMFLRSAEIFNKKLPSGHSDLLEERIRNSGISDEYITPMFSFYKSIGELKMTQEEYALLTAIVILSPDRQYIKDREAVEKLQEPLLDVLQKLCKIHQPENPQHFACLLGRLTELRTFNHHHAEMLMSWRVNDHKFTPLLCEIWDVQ
SMILES,outcome [1],outcome [2],outcome [3],outcome [4],outcome [5],outcome [6],outcome [7],outcome [8],outcome [9],outcome [10],AC50 [9],AC50 [10],AC50 [7],AC50 [4],AC50 [3]
COC(=O)c1ccccc1C(=O)OC,inactive,inactive,inactive,inactive,inactive,inactive,inactive,inactive,inactive,inactive,–,–,–,–,–
CC(C)Oc1cc(-n2nc(C(C)(C)C)oc2=O)c(Cl)cc1Cl,inactive,inactive,inactive,inactive,inactive,inactive,inactive,inactive,–,–,50 µM (active),25.1 µM (active),–,–,–
CCCCOC(=O)c1ccccc1C(=O)OCCCC,inactive,–,inactive,inactive,inactive,inactive,inactive,inactive,inactive,inactive,–,41.4 µM (active),59.5 µM (active),–,–
COc1cnc(OC)n2nc(NS(=O)(=O)c3c(OCC(F)F)cccc3C(F)(F)F)nc12,inactive,–,inactive,inactive,inactive,inactive,inactive,inactive,inactive,inactive,–,–,–,–,–
CCNc1nc(Cl)nc(NCC)n1,inactive,inactive,inactive,inactive,inactive,inactive,inactive,inactive,inactive,inactive,–,–,–,–,–
CCOc1cc(Oc2ccc(C(F)(F)F)cc2Cl)ccc1[N+](=O)[O-],inactive,inactive,inactive,inactive,inactive,inactive,inactive,inactive,inactive,–,–,22 µM (active),–,–,–
CCOC(=O)CC(SP(=S)(OC)OC)C(=O)OCC (stereo not drawn),inactive,–,inactive,inactive,inactive,inactive,inactive,inactive,inactive,–,–,100 µM (active) and 13.2 µM (active),24.4 µM (active),–,–
CCNc1nc(Cl)nc(NC(C)C)n1,inactive,–,inactive,inactive,inactive,inactive,inactive,inactive,inactive,inactive,–,–,–,–,–
COc1nc(C)nc(NC(=O)NS(=O)(=O)c2ccccc2Cl)n1,inactive,–,inactive,inactive,inactive,inactive,inactive,inactive,inactive,inactive,–,–,–,–,–
O=C(O)COc1nc(Cl)c(Cl)cc1Cl,inactive,inactive,inactive,inactive,inactive,inactive,inactive,inactive,inactive,inactive,–,–,–,–,–
CON(C)C(=O)Nc1ccc(Cl)c(Cl)c1,inactive,–,inactive,inactive,inactive,inactive,inactive,inactive,inactive,inactive,–,–,–,–,–
CS/C(C)=N/OC(=O)N(C)SN(C)C(=O)O/N=C(\C)SC,inactive,inactive,inactive,inactive,inactive,inactive,inactive,inactive,inactive,inactive,–,–,–,–,–
Cc1cc(Cl)ccc1OCC(=O)O,inactive,–,inactive,inactive,inactive,inactive,inactive,inactive,inactive,inactive,–,–,–,–,–
CO/C=C(/C(=O)OC)c1ccccc1Oc1cc(Oc2ccccc2C#N)ncn1,inactive,–,inactive,inactive,inactive,inactive,inactive,inactive,inactive,–,168 µM (active) and 155 µM (active) and 170 µM (active),50 µM (active) [middle of 6 runs],–,–,–
CCON=C(CC)C1=C(O)CC(c2c(C)cc(C)cc2C)CC1=O (stereo not drawn),inactive,inactive,inactive,inactive,inactive,inactive,inactive,inactive,inactive,inactive,–,–,–,–,–
CCOP(=S)(OCC)SCn1c(=O)oc2cc(Cl)ccc21,inactive,inactive,inactive,inactive,inactive,inactive,–,inactive,–,–,78.7 µM (active),66.2 µM (active),28.8 µM (active),–,–
CNC(=S)S,inactive,–,inactive,inactive,inactive,inactive,inactive,inactive,inactive,inactive,83 µM (active),70.4 µM (active),–,73.5 µM (active),–
CCCCC(CC)COC(=O)c1ccccc1C(=O)OCC(CC)CCCC (stereo not drawn),inactive,inactive,inactive,inactive,inactive,inactive,inactive,inactive,–,inactive,–,–,–,–,–
Cc1c(F)c(F)c(COC(=O)C2C(/C=C(\Cl)C(F)(F)F)C2(C)C)c(F)c1F (stereo not drawn),inactive,inactive,inactive,inactive,inactive,inactive,inactive,inactive,inactive,inactive,–,–,–,–,–
OC(c1ccc(Cl)cc1)(c1cncnc1)c1ccccc1Cl (stereo not drawn),inactive,–,inactive,inactive,inactive,inactive,inactive,inactive,inactive,inactive,69 µM (active),70.8 µM (active),–,–,0.622 µM (active)
CC(Oc1ccc(Cl)cc1Cl)C(=O)O (stereo not drawn),inactive,inactive,inactive,inactive,inactive,inactive,inactive,inactive,inactive,inactive,–,–,–,–,–
COc1nc(C)nc(NC(=O)NS(=O)(=O)c2ccccc2CCC(F)(F)F)n1,inactive,inactive,inactive,inactive,inactive,inactive,inactive,inactive,inactive,inactive,–,–,–,–,–
O=C(O)c1nc(Cl)ccc1Cl,inactive,–,inactive,inactive,inactive,inactive,inactive,inactive,inactive,inactive,–,–,–,–,–
N#CC(CCc1ccc(Cl)cc1)(Cn1cncn1)c1ccccc1 (stereo not drawn),inactive,inactive,inactive,inactive,inactive,inactive,inactive,inactive,inactive,inactive,–,–,–,–,–
COC(=O)C=C(C)OP(=O)(OC)OC,inactive,inactive,inactive,inactive,inactive,inactive,inactive,inactive,inactive,inactive,–,–,–,–,–
CCCCNC(=O)n1c(NC(=O)OC)nc2ccccc21,inactive,inactive,inactive,inactive,inactive,inactive,inactive,inactive,inactive,inactive,–,–,–,–,–
N#Cc1cc(Br)c(O)c(Br)c1,inactive,inactive,inactive,inactive,inactive,inactive,inactive,inactive,inactive,–,–,39.9 µM (active),–,–,–
